Bioassay records: PubChem BioAssay, National Center for Advancing Translational Sciences (NCATS)
TRPML1 agonist = human mucolipin-1 channel agonism; Q9GZU1; TRPML1-expressing cells, Ca2+ dye fluorescence, FDSS; activation, % (no concentration beside the values); 410,000 compounds, 0.12% hits; AID 624414; in the data active = activation above about 50%; inconclusive = mostly about 30% to 49%; note: 0% is about no effect
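Cells: TRPML1-DL, 1X Tet inducer, ~16 h at 37 degrees C/5% CO2. Dye: ABD Ca8 no-wash + quencher, 45-90 min RT. Read: 10 s baseline, compound add, 110 s agonist phase; 54-4 EC80 (4uM final), 110 s antagonist phase.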
TRPML1 inh = human mucolipin-1 channel inhibition | TRPML1-inducible cells, Ca2+ dye fluorescence, FDSS; hits give low values; inhibition of EC80 agonist-evoked calcium signal | activity change, negative = inhibition, % (concentration not given with the values) | 390,000 compounds, 0.02% hits; in the data active = activity change below about -50%; inconclusive = between about -30% and that limit;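 note: stimulus is agonist 54-4 at its EC80 concentration; % is set by controls: 0 for no effect and ±100 for the full control effect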
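TRPML1-DL cells, Tet-induced overnight (~16 h, 37 °C) at 1,500 cells/well, were loaded with Ca8 no-wash dye plus quencher for 45-90 min at room temperature. Compounds were pinned during FDSS kinetic reading; agonist 54-4 at EC80 (4 uM final) then added.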
TRHR agonist = activates the human TRH receptor. AID 493084. 360,000 compounds, 0.18% hits. activation, % at 2 µM. P34981. TRHR cells, calcium flux fluo-8, FDSS agonist mode; in the data active = activation above about 30%; note: 0% is about no effect
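Fluo-8-loaded TRHR cells; 10 s baseline, compound added, kinetic Ca2+ fluorescence read 1/s, agonist mode.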
TRPV1 ag = human TRPV1 agonism. activation, % at 8.33 µM. Q8NER1. 320,000 compounds, 0.19% hits. TRPV1-expressing cells, Fluo-8 calcium influx, agonist mode; in the data active = activation above about 80%; inconclusive = between about 30% and that limit; note: 0% is about no effect
Target sequence (Q8NER1 whole entry, looked up): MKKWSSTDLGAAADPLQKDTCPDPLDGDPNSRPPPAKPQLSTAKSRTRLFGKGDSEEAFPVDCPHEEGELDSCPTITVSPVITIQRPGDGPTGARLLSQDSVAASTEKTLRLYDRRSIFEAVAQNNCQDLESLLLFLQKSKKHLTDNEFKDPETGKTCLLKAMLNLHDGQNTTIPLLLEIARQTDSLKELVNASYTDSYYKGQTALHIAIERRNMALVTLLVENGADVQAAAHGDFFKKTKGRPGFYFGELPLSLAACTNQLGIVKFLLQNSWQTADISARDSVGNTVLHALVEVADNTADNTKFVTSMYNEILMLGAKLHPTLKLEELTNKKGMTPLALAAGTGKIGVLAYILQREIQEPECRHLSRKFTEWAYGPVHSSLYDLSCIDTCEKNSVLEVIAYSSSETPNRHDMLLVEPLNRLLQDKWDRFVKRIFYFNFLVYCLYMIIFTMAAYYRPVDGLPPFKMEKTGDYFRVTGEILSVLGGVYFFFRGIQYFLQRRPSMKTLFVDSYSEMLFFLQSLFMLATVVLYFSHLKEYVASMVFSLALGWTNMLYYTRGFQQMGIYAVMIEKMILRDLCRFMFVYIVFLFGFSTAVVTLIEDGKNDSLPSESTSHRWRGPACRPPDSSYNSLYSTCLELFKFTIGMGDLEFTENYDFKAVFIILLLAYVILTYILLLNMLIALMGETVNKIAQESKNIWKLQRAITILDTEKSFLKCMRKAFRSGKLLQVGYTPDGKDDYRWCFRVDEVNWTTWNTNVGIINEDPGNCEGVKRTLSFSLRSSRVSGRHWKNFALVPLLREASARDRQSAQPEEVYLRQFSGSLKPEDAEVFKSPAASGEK
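Fluo-8 calcium influx in TRPV1-expressing cells, kinetic read (ex 480/em 520 nm). Compound added and read 3 min for agonist activity, followed by capsaicin at EC20 final and 2 min further read for enhancement.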
TRHR PAM = allosteric enhancers of human TRH receptor; TRHR cells, fluo-8 calcium fluorescence, EC20 TRH enhancement; enhancement, % at 2 µM; 360,000 compounds, 0.66% hits; AID 493056; in the data active = enhancement above about 30%; note: 0% is about no effect
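Enhancer read-out: after compound pinning and an initial kinetic agonist-mode read, an EC20 of TRH (10 nM final) was injected and fluo-8 calcium signal (Ex 480/Em 530) followed at 1 s/cycle for 100 cycles in TRHR-expressing cells.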
TRPV1 potentiator = human TRPV1 potentiation; AID 540277; potentiation, % at 8.33 µM; 320,000 compounds, 0.02% hits; TRPV1-expressing cells, Fluo-8 calcium influx, capsaicin EC20 potentiation; Q8NER1; in the data active = potentiation above about 80%; inconclusive = between about 30% and that limit; note: 0% is about no effect
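Fluo-8 calcium influx in TRPV1-expressing cells, kinetic read (ex 480/em 520 nm). Compound added and read 3 min for agonist activity, followed by capsaicin at EC20 final and 2 min further read for enhancement.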
Numbers without * were called inactive; ? = inconclusive; · = no result given. A selection: hits, their analogues and other compounds. The true share with any hit is near 0.99%.

SMILES | TRPML1 agonist | TRPML1 inh | TRHR agonist | TRPV1 ag | TRHR PAM | TRPV1 potentiator
Cc1nnc(SCC(=O)N(C)c2c(N)n(Cc3ccccc3)c(=O)[nH]c2=O)n1Cc1ccccc1 | 0 | 7 | 1 | -2 | 1 | ?
CSCC[C@@H](CO)NC(=O)c1ccc2nc(C3CCCCC3)oc2c1 | 0 | -7 | -1 | 3 | 11 | 0
Clc1ccc(CN(CC2CCCO2)C(c2cccs2)c2nnnn2C2CCCC2)cc1 (configuration not stated) | 54* | -3 | 0 | -2 | 4 | -10
CCOc1ccc(NC(=O)CSc2nnc3c(n2)[nH]c2ccc(S(=O)(=O)N4CCCCC4)cc23)cc1 | 0 | · | · | · | · | ·
COc1ccc(C2(CNC(=O)C(=O)Nc3ccc(F)cc3)CCCC2)cc1OC | 0 | -14 | 1 | · | 32* | ·
O=C1COc2ccc(C(=O)COC(=O)CCSc3ccc(Cl)cc3)cc2N1 | 3 | -5 | 0 | 4 | 5 | -27
Cc1ccccc1-c1csc2ncnc(Sc3nnnn3C)c12 | · | · | -1 | · | -1 | ·
CC(=O)c1c(C)n(CC(=O)NCc2ccco2)c2ccccc12 | 0 | -3 | 0 | 2 | 35* | 1
CCCCSCCCNC(=O)Nc1cccc(OC)c1 | 1 | -3 | 0 | 83* | 7 | -8
CC1CC=CC2C1C(=O)N(Cc1ccccc1)C2c1ccc(Br)cc1F (configuration not stated) | 1 | 6 | · | · | · | ·
COc1ccc(S(=O)(=O)N2CC3CCCN3c3cc(C(F)(F)F)ccc32)cc1 (configuration not stated) | 16 | -9 | 0 | -1 | 11 | 3
CCCc1cc(F)c(S(=O)(=O)N2CCN(S(=O)(=O)c3ccc4c(c3)OCCO4)CC2)cc1F | · | · | 1 | · | 2 | ·
CCc1nc(Nc2ccc3c(c2)OCCO3)c2oc3ccccc3c2n1 | 2 | 0 | 2 | 89* | -1 | -6
Cc1ccc(NC(=O)N2CC3CCCN3c3ccccc32)c(C)c1 (configuration not stated) | 0 | -5 | -1 | · | 3 | ·
Clc1ccccc1OCc1nnc(-c2ccccc2Br)o1 | 2 | -10 | 0 | 18 | -8 | -6
CCOc1ccccc1C(=O)Nc1cc(-c2ccc(C)cc2)no1 | 0 | -4 | 1 | · | -7 | ·
O=c1oc2ccc3ccccc3c2cc1-c1nnc(Nc2ccccc2F)s1 | 0 | 0 | 3 | · | 5 | ·
O=C(Nc1ccccc1)Nc1nc(Nc2cc(F)cc(F)c2)nc(NC2CCCC2)n1 | · | · | 0 | · | 1 | ·
COc1ccc2c(c1)c(=O)c(C(=O)c1ccc(C)c(C)c1)cn2CC(=O)Nc1ccc2c(c1)OCCO2 | -1 | -8 | 0 | · | 1 | ·
CC(C)(C)n1nnnc1C(c1ccccc1)N1CCN(c2c(Cl)cncc2Cl)CC1 (configuration not stated) | 52* | · | · | · | · | ·
CC(C)c1ccc(NC2CCCN(C(=O)c3cccc4nccnc34)C2)cc1 (configuration not stated) | -1 | 6 | 0 | 85* | -1 | -11
O=C(Nc1ccc(F)c(Cl)c1)N1CCN(C(=O)c2nsc3ccccc23)CC1 | 2 | 14 | -1 | · | -4 | ·
COc1ccc(Nc2ncnc3c2oc2ccccc23)cc1 | 0 | 10 | -2 | 93* | 18 | -15
CC(C)(C)OC(=O)N1CCC(c2c(C(=O)N3CCN(C4CCCCC4)CC3)cnn2-c2cccc(Cl)c2)CC1 | 92* | -23 | 7 | · | 21 | ·
O=c1[nH]cnc2c1ncn2[C@H]1C[C@H](O)[C@@H](CO)O1 | 0 | · | · | · | · | ·
SMILES | TRPML1 agonist | TRPML1 inh | TRHR agonist | TRPV1 ag | TRHR PAM | TRPV1 potentiator
CCN(C(=O)COC(=O)/C=C/c1ccc(Cl)c(Cl)c1)c1c(N)n(Cc2ccccc2)c(=O)[nH]c1=O | 0 | 6 | · | · | · | ·
CCOc1ccc(-c2oc3cc(Cl)ccc3c(=O)c2O)cc1OC | 23 | 6 | 78* | · | -11 | ·
O=C(CSc1cc(Cl)ccc1Cl)NCCCn1ccnc1 | -1 | -1 | 0 | 15 | -5 | ?
O=C(Cc1nnc(-c2nc3ccccc3[nH]2)o1)Nc1cc(C(F)(F)F)ccc1Cl | · | · | 0 | · | 2 | ·
Cc1ccc2oc(C(=O)Nc3nc(-c4ccc(F)cc4)ns3)c(C)c2c1 | 1 | 4 | 1 | · | 0 | ·
COc1cc2oc(=O)ccc2cc1[C@H](O)[C@@H](O)C(C)(C)O | 0 | -16 | 0 | -3 | 39* | 1
O=C1COc2ccc(C(=O)COC(=O)Cc3ccc(Cl)cc3)cc2N1 | 0 | 21 | 1 | 0 | 36* | 5
COc1ccc(C(=O)Nc2nc3ccccc3s2)cc1 | 4 | -1 | 0 | 96* | -9 | -2
Cc1cc2c(s1)c1cnn(Cc3cc(F)c(F)c(F)c3F)c(=O)c1n2C | · | · | 0 | · | 2 | ·
Cc1oc(-c2ccccc2)nc1C(=O)OCC(=O)NC(C)c1ccccc1 (configuration not stated) | 1 | 8 | -1 | 3 | 8 | -1
Cn1nc(-c2cccnc2)nc2c(=O)n(C)c(=O)nc1-2 | -1 | · | · | · | · | ·
Cc1oc(-c2cccs2)nc1CS(=O)CC(=O)NCCc1ccccc1 (configuration not stated) | 0 | 3 | -1 | 87* | -2 | -8
Cc1sc2ncnc(OCC(=O)N3CC(=O)Nc4ccccc43)c2c1C | 0 | -2 | 0 | -2 | 14 | 96*
CCOC(=O)Cc1csc(NS(=O)(=O)c2cccc([N+](=O)[O-])c2)n1 | 0 | 27 | 0 | 0 | 36* | 3
Oc1sc(C=Nc2ccccc2)c2ccccc12 | ? | 17 | 39* | ? | 4 | -1
CCn1c(SCC(=O)N(C)c2c(N)n(Cc3ccccc3)c(=O)[nH]c2=O)nc2ccccc21 | 1 | 5 | 1 | · | 31* | ·
COc1ccc(C(=O)Nc2ccc3c(c2)nc(CCNC(C)=O)n3C)cc1 | 0 | -5 | 1 | 6 | 31* | -4
O=C(NCc1ccco1)C1CCN(C(=O)N2CCOc3ccc(Cl)cc32)CC1 | 0 | -18 | 0 | · | -9 | ·
O=C(c1ccccc1)c1cnc[nH]1 | 0 | 20 | 0 | -4 | 30* | 16
CCOc1ccc(CNC(=O)C2Cc3ccccc3N2C(=O)CC)cc1 (configuration not stated) | 1 | -11 | 0 | · | 20 | ·
Cc1ccccc1-c1nc(CS(=O)(=O)CC(=O)N2CCCCC2)c(C)o1 | 1 | 9 | 0 | -5 | 33* | -6
COc1cc(/C=C/C(=O)c2ccc3c(c2)OCO3)cc(Cl)c1O | 56* | 2 | 197* | ? | 22 | 0
